The panel holds about 83,000 compounds, 20% with a hit somewhere; the sample as a whole holds those more often.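 Method: cells in 96-well plates; compound added at one concentration; 48 h incubation; percent growth measured; values under 10 scored active.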 A number with no mark means an inactive call. Activity calls are given as the source filed them.

Consider nine compounds from PubChem BioAssay (NCI).

Test in all cases: NCI-60 one-dose screen, 48 h (100 = growth as untreated, 0 = no growth, -100 = all killed)
Assay [1] has as its system SR leukemia. Particulars: 10 µM unless noted.
The test system of assay [2] is RPMI-8226 leukemia. Particulars: 10 µM unless noted.
For assay [3], the system named is OVCAR-8 ovarian. Particulars: 10 µM unless noted.
Assay [4] has as its system OVCAR-5 ovarian. Particulars: 10 µM unless noted.
The subject of assay [5] is OVCAR-4 ovarian. Particulars: 10 µM unless noted.
In assay [6] the test system is SK-OV-3 ovarian. Particulars: 10 µM unless noted.
Assay [7] relates to OVCAR-3 ovarian. Particulars: 10 µM unless noted.
Assay [8] deals with NCI/ADR-RES ovarian. Particulars: 10 µM unless noted.
Assay [9] concerns T-47D breast. Particulars: 10 µM unless noted.
Assay [10] relates to BT-549 breast. Particulars: 10 µM unless noted.
Assay [11] deals with MDA-MB-435 melanoma. Particulars: 10 µM unless noted.
In assay [12] the test system is SW-620 colon. Particulars: 10 µM unless noted.
The test system of assay [13] is MCF7 breast. Particulars: 10 µM unless noted.
The test system of assay [14] is HCT-116 colon. Particulars: 10 µM unless noted.
Assay [15] deals with KM12 colon. Particulars: 10 µM unless noted.
Assay [16] concerns IGROV1 ovarian. Particulars: 10 µM unless noted.
Assay [17] concerns HCC-2998 colon. Particulars: 10 µM.
The subject of assay [18] is HS 578T breast. Particulars: 10 µM.

Regarding `FC(F)c1nc2ccccc2n1-c1nc(N2CCOCC2)nc(N2CCOCC2)n1`, the growth in assay [1] is 1.58% (active); in [2], 8.02% (active); in assay [3] it was -8.56% (active); in assay [4], 1.3% (active); in assay [5], -17.1% (active); in [6], -46% (active). In addition, the growth in assay [7] is -0.63% (active); in [8] it was -12.9% (active); in [9] it was -36.1% (active); in assay [10], -8.49% (active); in [11], -8.55% (active); in [12], 13.4%. Also, the growth in [13] is 1.28% (active); in assay [14] it was 14%; in assay [15], 3.42% (active).

In the case of `Nc1cc(C(F)(F)F)c(-c2cc(N3CCOCC3)nc(N3CCOCC3)n2)cn1`, the growth in [1] is -6.66% (active); in assay [2] it was -6.64% (active); in assay [3], -24.2% (active); in assay [4] it was -17.3% (active); in [5], -11.9% (active); in assay [16] it was -44.6% (active). Also, the growth was -9.69% (active) in [7]; -20.2% (active) in [8]; -42.9% (active) in [9]; -2.66% (active) in assay [10]; -62.3% (active) in assay [11]; 0.981% (active) in assay [12]. In addition, the growth in assay [13] was -7.62% (active); in assay [14] it was -25.4% (active); in assay [17] it was -52.9% (active); in assay [15] it was -1.19% (active).

Turning to `N#CC[C@H](C1CCCC1)n1cc(-c2ncnc3[nH]ccc23)cn1`, the growth in assay [1] is 2.14% (active); in [2] it was 81.2%; in [3], 64.4%; in assay [4], 50.1%; in assay [5], 81.5%; in assay [16], 38%. For the same compound, the growth in assay [7] was 83%; in [8], 87.9%; in assay [9] it was 72%; in [10] it was 77.9%; in assay [11], 69.8%; in assay [12] it was 73.2%. The growth in assay [13] was 41.5%; in [14], 39.4%; in [17] it was 85.8%; in [15], 19.1%.

Turning to `CCCC(=O)OCC1OC(n2cnc3c(=S)nc[nH]c32)C(OC(=O)CCC)C1OC(=O)CCC` (stereo not given), the growth in [1] is 24%; in [3] it was -8.32% (active); in assay [4], 46.2%; in assay [5], 31.3%; in assay [6], 21%; in assay [16], 14.7%. In addition, the growth in [7] is 22.7%; in assay [18] it was 47.7%; in assay [8], 48.3%; in assay [9] it was 36.5%; in assay [10] it was 45.5%; in assay [11], 38%. The growth in [12] was 38.1%; in assay [13], 24.2%; in assay [14], 35.9%; in assay [17] it was 2.11% (active); in assay [15] it was 43.3%.

Consider `COc1cc(OC)c(/C=C/S(=O)(=O)Cc2ccc(OC)c(NCC(=O)O)c2)c(OC)c1`, for which the growth in [1] is 10.7%; in assay [2], 25.6%; in [3], 15.4%; in assay [4], 49.1%; in assay [5], 60.1%; in assay [16] it was 22.6%. Also, the growth is 35.9% in assay [7]; 9.1% (active) in assay [8]; 52.7% in assay [9]; 6.04% (active) in [10]; -30.5% (active) in [11]; 24.5% in assay [12]. In addition, the growth in assay [13] is 13.1%; in assay [14], 6.42% (active); in assay [15], 5.06% (active).

For `COc1cc(OC)c(C(=O)/C=C/c2cc3c(cc2OCc2ccccc2)OC(C)(C)CC3)cc1CC=C(C)C`, the growth in [1] was 11.6%; in assay [3], 1.96% (active); in assay [4], 64.7%; in assay [5], 44.7%; in assay [6] it was 78.6%; in [16] it was 66.5%. Further, the growth in assay [7] is 19.2%; in [18] it was 69.6%; in assay [8], 51.9%; in assay [9], 42.3%; in assay [10], 27.2%; in assay [11] it was 35.9%. For the same compound, the growth in assay [12] was 25.5%; in [13], 28.8%; in assay [14], 28.5%; in assay [15] it was 42.4%.

Take `CC(=O)OCCC/C(=C\c1ccc2ccccc2c1)[N+](=O)[O-]`: the growth in assay [1] was -33.8% (active); in assay [3] it was -91.3% (active); in assay [4] it was -93.2% (active); in assay [5], 11.1%; in [6], 57.9%; in [16] it was -82.3% (active). In addition, the growth in assay [7] was -96.6% (active); in assay [18], -40% (active); in assay [8], -7.25% (active); in [9], -50.9% (active); in assay [10], -25.6% (active); in assay [11] it was -41.6% (active). The growth in assay [12] is -71.6% (active); in [13], -85.2% (active); in assay [14], -100% (active); in assay [17], -92.7% (active); in assay [15], -86.7% (active).

For the compound `CC(=Nc1ccccc1)C1=C(O)C(Cc2ccc(O)cc2)NC1=O` (stereo not given), the growth in [1] is -9.58% (active); in assay [3], -53.5% (active); in [4], 32.1%; in assay [5], 36.6%; in assay [6] it was 23%; in assay [16], 17.8%. The growth was -63.2% (active) in assay [7]; -27.2% (active) in [18]; -13.4% (active) in assay [8]; 67.4% in assay [9]; 15.2% in assay [10]; -8.69% (active) in assay [11]. The growth in assay [12] was 15.6%; in assay [13], 10%; in assay [14] it was 3.3% (active); in assay [15], -35.5% (active).

On to `O=C(Nc1ccc(C(=O)Nc2ccc(C3=NCCCN3)cc2)cc1)Nc1ccc(C2=NCCCN2)cc1`, for which the growth in assay [1] is 44.5%; in assay [3], 57.4%; in assay [4], 93.2%; in assay [5], 65.5%; in [6], 97.8%; in assay [16], 99.7%. Also, the growth was 103% in assay [7]; 91.3% in assay [18]; 86.5% in [8]; 45.2% in assay [9]; 76.1% in assay [10]; 103% in assay [11]. The growth in [12] is 101%; in assay [13], 70.8%; in [14], 63.9%; in [17], 101%; in assay [15] it was 88.9%.
